Measurements as given in the supplement of paper PMC6555819.

Columns and labels:
Experiment in all cases: PBM binding z-score (relative to random genomic background probes); higher = stronger binding; sequences stand for … in GC…GCGATTGACAGCGTAGAATGAAGG
[1] = tested on: PPARg:RXRa DBDmut IVT, anti-RXR (DBD mutation: RXRa K156A/R161A, NR concentration 270 nM, RXRa partner concentration 90 nM)
Method in brief: (§1)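 Random background probes are the reference for binding z-scores. These scores derive from regression-normalized fluorescence on custom Agilent 4×180K protein-binding microarrays incubated 1 h with ligand-free nuclear receptor dimers. Binding was detected with antibodies against each partner (one per run).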

[2] = tested on: PPARg:RXRa IVT, anti-PPARg (NR concentration 270 nM, RXRa partner concentration 90 nM)
Method in brief: as §1

[3] = tested on: PPARg DBDmut:RXRa IVT, anti-PPARg (DBD mutation: PPARg1 K132A/R137A, NR concentration 270 nM, RXRa partner concentration 90 nM)
Method in brief: as §1

[4] = tested on: PPARg DBDmut IVT, anti-PPARg (DBD mutation: PPARg1 K132A/R137A, NR concentration 270 nM)
Method in brief: as §1

[5] = tested on: PPARg homodimer (NR concentration 180 nM)
Method in brief: as §1

[6] = tested on: PXR:RXRa (NR concentration 270 nM, RXRa partner concentration 90 nM)
Method in brief: as §1

[7] = tested on: PXR homodimer (NR concentration 270 nM)
Method in brief: as §1

[8] = tested on: RARa:RXR (NR concentration 270 nM, RXRa partner concentration 90 nM)
Method in brief: as §1

[9] = tested on: RARa homodimer (NR concentration 270 nM)
Method in brief: as §1

[10] = tested on: RARb:RXRa (NR concentration 270 nM, RXRa partner concentration 90 nM)
Method in brief: as §1

Row | Sequence | PBM binding z-score [1] | PBM binding z-score [2] | PBM binding z-score [3] | PBM binding z-score [4] | PBM binding z-score [5] | PBM binding z-score [6] | PBM binding z-score [7] | PBM binding z-score [8] | PBM binding z-score [9] | PBM binding z-score [10]
1 | TGAATGAGGTTATAAGATCAGGGGACGTTGCAAA | 1.5 | 1.82 | 0.706 | 0.291 | 0.361 | 0.901 | 0.3 | 1.58 | 0.169 | 1.43
2 | GCTAGTTGGTCAGTAAAAGGTCACAAACCGGTCG | 0.812 | 2.83 | -0.571 | -0.0957 | 2.9 | 4.8 | 1.2 | 5.58 | 1.91 | 3.91
3 | ATCGAAAGGACGAGGTGAGTATAGAGAAAGGGAA | 0.186 | 0.649 | 0.713 | 0.658 | 0.139 | -0.25 | 0.286 | 0.04 | 0.504 | 1.31
4 | CCGAATAGGTTATGGGGCATTCAGGCAACGGTGA | 1.26 | 1.71 | -0.226 | -0.668 | 0.678 | 0.141 | -0.0555 | 0.892 | 0.0562 | 1.27
5 | CGTCCAAGGTCATAGGAGGTCAGTGAAGACAGAT | 3.11 | 4.48 | 0.77 | -0.116 | 3.31 | 6.64 | 4.38 | 5.77 | 1.77 | 5.4
6 | CCGACTGGGGCAAATGTTACCATACTCAGTACGA | 4.63 | 3.74 | 0.00418 | 0.212 | 0.439 | -0.402 | -0.187 | -0.273 | -0.109 | 0.683
7 | CAAACTAGGTCACAGAAGTCAAAGTCCGTGCGTA | 8.28 | 9.03 | 4.57 | 2.37 | 2.34 | 2.34 | 0.405 | 3.34 | 0.949 | 4.35
8 | CCTCACGGGTCACTCCAGGTTATAGCATCGGAGT | 0.962 | 1.92 | -0.553 | -0.76 | 1.7 | 4.86 | 0.245 | 3.93 | 0.83 | 3.69
9 | ATCTCTAGGTAAGACTCAGTTCAGTGAGGAACGC | 1.94 | 1.26 | 0.558 | 0.604 | 0.314 | 0.836 | 1.56 | 0.193 | 0.359 | 0.376
10 | CGTCCCAGGTCAAGGTCAGTGAAAGAGACTCGAA | 2.24 | 3.62 | 0.134 | -0.571 | 3.49 | 4.05 | 1.33 | 4.43 | 2.12 | 5.02
11 | CGAACTCGGTCATTGACAGGACAGTGAATAGTAA | 2.98 | 2.26 | -0.213 | -0.299 | 0.0566 | 0.137 | -0.233 | 0.436 | -0.219 | 2.14
12 | TCTAGTTGGTCAAAGGTCACACAGTCGAAATGCG | 3.56 | 5.99 | 1.3 | 1.88 | 4.79 | 6.01 | 1.76 | 7.79 | 3.16 | 5.05
13 | TCAGACAGGTGAAGGTAACTCACGTACGCAGTCG | 2.67 | 1.17 | 0.022 | -0.274 | 0.847 | 0.479 | -0.00874 | 0.651 | 0.536 | 1.07
14 | CGTCAGAGTTCAAGGTAACGTAACAGAAAGCAGC | 0.546 | 0.936 | -0.0239 | 0.226 | 2.34 | 4.5 | 2.86 | 3.31 | 0.785 | 4.36
15 | TCTAGCAGGCCAGAGGGTCACTCTAGAGGTACGG | 0.721 | 0.95 | -0.508 | -0.98 | 0.476 | 1.24 | -0.322 | 2.07 | -0.492 | 2.27
16 | CCGAGCAGGTTATGGGGCATTCAGGCAACGGTGA | 0.393 | 1.05 | -0.884 | -0.839 | 0.261 | -0.112 | -0.362 | 0.225 | -0.391 | 1.04
17 | AGAATGAGGTTAATATCAGGGAAACAGAATACAT | 2.82 | 2.7 | 1.02 | 0.794 | 0.975 | 1.2 | 0.575 | 1.74 | 1.04 | 1.55
18 | TCTATTAGTTGATTAGGGCAACCGGAACAGCGGA | 2.14 | 1.3 | 0.694 | 0.839 | 1.02 | 0.35 | 0.534 | 0.296 | 0.818 | 1.06
19 | TCTGCTAGGTCAGTTGGTCAGCTGACGAGCTGCC | 2.95 | 3.18 | 1.59 | 1.47 | 0.336 | 0.0252 | -1.5 | 0.0768 | -1.43 | 3.42

Row | Sequence | PBM binding z-score [1] | PBM binding z-score [2] | PBM binding z-score [3] | PBM binding z-score [4] | PBM binding z-score [5] | PBM binding z-score [6] | PBM binding z-score [7] | PBM binding z-score [8] | PBM binding z-score [9] | PBM binding z-score [10]
20 | ATATGTTGGTTAAGGGTCATTCAGGTTGGTTCGC | 1.61 | 3.8 | 1.51 | 1.87 | 4.23 | 5.21 | 3.35 | 4.73 | 3.39 | 3.39
21 | ACTATTAGTAGAGACGAGGGCAACCGATAGGTTG | -0.0666 | 0.751 | 1.1 | 0.293 | 0.251 | 0.541 | 0.137 | 0.421 | 0.262 | 0.97
22 | ATATGTAGGTTACATCCGGGTCAATCAGGCTATG | 6.83 | 7.41 | 2.24 | 2 | 1.63 | 2.93 | 0.984 | 3.51 | 0.955 | 2.32
23 | CCGACTGGGGCAGAGGTTACCATACTCAGTACGA | 3.08 | 4.26 | -0.117 | -0.682 | 1.22 | 0.917 | -0.23 | 1.94 | -0.251 | 1.34
24 | CCTTACGGGTCACGAGGTTTTAGCACGACGAGCG | 4.32 | 5.48 | 0.0926 | 0.246 | 2.12 | 3.85 | -0.106 | 4.95 | 0.695 | 4.54
25 | ACTAGCAGGCCAATGGTCACTCAAGATTAGTCCG | 0.92 | 0.714 | -0.0875 | -0.449 | 0.0967 | -0.626 | -0.69 | -0.449 | -0.683 | 0.677
26 | CTCGAAAGGTCGTGCTCAGGTGAGTGTACCAAAC | 1.29 | 1.94 | -0.0151 | 0.438 | 1.83 | 3.52 | 0.0812 | 4.32 | 0.202 | 4.01
27 | ATCTCTCGGTAAAAGTTCAGTGAATCCCGAGGAT | -0.48 | 1.24 | 1.23 | 1.28 | 1.06 | 1.92 | 1.71 | 0.639 | 0.811 | 2.4
28 | TCTAGCTGGCCAGAGGGTCACTCAAGAGGTACGG | 0.731 | -0.216 | -1.57 | -1.05 | 0.244 | 1.38 | -0.401 | 1.83 | -0.851 | 1.73
29 | GGAATGAGGGCATTCGAGTTGATAGCATGGCGAT | 4.4 | 3.1 | 1.13 | -0.209 | 0.811 | 4.13 | 1.54 | 1.44 | -0.137 | 1.72
30 | ATCTCTAGATAAAAGTTCAGTGAATCCCGAGGAT | -0.00193 | 0.486 | 1.04 | 0.904 | 1.13 | 1.57 | 1.32 | 0.986 | 0.594 | 2.13
31 | TTACTAAGGTGAAAGGTCGTTGATGCACGCCTTG | 4.24 | 5.63 | 1.41 | 1.35 | 2.47 | 4.61 | 0.84 | 6.79 | 0.463 | 3.51
32 | CGAACTAGGGCATGAGTTGATAGCAAATGCCGAT | 7.01 | 6.1 | 1.05 | 0.0296 | -0.00514 | -0.191 | -0.257 | 0.155 | -0.133 | 1.12
33 | TCTGCTAGGTCAAAGATGGTCAGCTAATCTGCTA | 4.67 | 3.96 | 0.246 | 0.394 | 0.4 | 1.59 | -0.802 | 2.44 | -0.95 | 3.83
34 | GAATATAGGTAATACAAGGTGAAAGTCCGATTGT | 6.67 | 6.08 | 2.27 | 1.21 | 1.32 | 0.776 | 0.722 | 1.33 | 1.55 | 0.909
35 | CGTCCAAGGTCAGCAGGTCAGTGAAAGCGACGTG | 2.94 | 3.8 | 0.0823 | -0.0279 | 3.81 | 3.7 | 0.523 | 4.76 | 0.465 | 5.34
36 | TGAATGAGGCTATAAGATCAGGGAACGTTGCAAA | -0.531 | -0.142 | 0.314 | 0.0126 | -0.853 | -0.467 | -0.512 | -0.215 | -0.382 | -0.0944
37 | ATGCCAAGGTGATCGTGAGGTCGTTGATACTAAC | 0.413 | 1.05 | 0.0542 | -0.951 | 0.442 | 2.75 | 1.03 | 2.28 | -0.38 | 1.32
38 | GCTAGCAGGACATTTGGGTCACTCAATGACGGGC | 1.29 | 2.12 | -1.17 | -1.5 | -0.156 | 0.607 | 0.862 | 0.611 | -0.875 | 1.16
